{"source": "the supplement of paper PMC12350171", "note": "Structures can show the parent of a compound that is named as a salt.", "data": [{"test_system": "Haemophilus parainfluenzae", "assay": "growth AUC normalised to DMSO control (fraction of control); higher = less growth inhibition, active = hit call of the paper", "settings": "20 µM;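 active = AUC significantly below DMSO controls by Student t-fit with adjusted P under 0.01; inactive = not significantly reduced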", "in_short": "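For the AUC endpoint, growth curves were integrated by the trapezoidal rule up to the exponential-to-stationary transition and normalised to DMSO controls on the same plate. The curves came from OD578 readings taken hourly for 24 h, in three biological replicates. Pathogens had been passaged anaerobically twice and inoculated at an OD578 of 0.01 into pre-reduced mGAM plates carrying 20 μM compound and 1% DMSO, sealed with breathable membranes. Medium for Haemophilus parainfluenzae also contained hemin and NAD.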", "values": [{"smiles": "CC[N+](C)(C)Cc1ccccc1Br", "note": "[Bretylium tosylate]", "growth AUC normalised to DMSO control": "1.02 (inactive)"}, {"smiles": "Cc1cc2cc3c(C)cc(=O)oc3c(C)c2o1", "note": "[Trioxsalen]", "growth AUC normalised to DMSO control": "1.02 (inactive)"}, {"smiles": "CCCCC1C(=O)N(c2ccccc2)N(c2ccc(O)cc2)C1=O", "note": "(stereo not given) [Oxyphenbutazone]", "growth AUC normalised to DMSO control": "1.08 (inactive)"}, {"smiles": "C[C@]12CC[C@H]3C(=CCc4cc(O)ccc43)[C@@H]1CCC2=O", "note": "[Equilin]", "growth AUC normalised to DMSO control": "1.02 (inactive)"}, {"smiles": "CN(C)CCCN1c2ccccc2Sc2ccccc21", "note": "[Promazine hydrochloride]", "growth AUC normalised to DMSO control": "0.841 (inactive)"}, {"smiles": "CC(C)NC[C@@H](O)COc1ccc(CC(N)=O)cc1", "note": "[(R,+) Atenolol]", "growth AUC normalised to DMSO control": "0.98 (inactive)"}, {"smiles": "COc1cc(-c2ccc(=O)[nH]n2)ccc1OC(F)F", "note": "[Zardaverine]", "growth AUC normalised to DMSO control": "1.02 (inactive)"}, {"smiles": "COc1ccc(C(=O)c2ccccc2)c(O)c1", "note": "[Oxybenzone]", "growth AUC normalised to DMSO control": "1.06 (inactive)"}, {"smiles": "CCCOc1ccccc1-c1nc2[nH]nnc2c(=O)[nH]1", "note": "[Zaprinast]", "growth AUC normalised to DMSO control": "1.01 (inactive)"}, {"smiles": "Clc1ccc(COC(Cn2ccnc2)c2ccc(Cl)cc2Cl)c(Cl)c1", "note": "(stereo not given) [Miconazole]", "growth AUC normalised to DMSO control": "0.997 (inactive)"}, {"smiles": "Clc1ccc(C(Cn2ccnc2)OCc2c(Cl)cccc2Cl)c(Cl)c1", "note": "(stereo not given) [Isoconazole]", "growth AUC normalised to DMSO control": "0.972 (inactive)"}, {"smiles": "CCC(=O)O[C@]1(C(=O)CCl)[C@@H](C)C[C@H]2[C@@H]3CCC4=CC(=O)C=C[C@]4(C)[C@@]3(F)[C@@H](O)C[C@@]21C", "note": "[Clobetasol propionate]", "growth AUC normalised to DMSO control": "1.47 (inactive)"}, {"smiles": "COc1ccc(CN(CCN(C)C)c2ccccn2)cc1", "note": "[Pyrilamine maleate]", "growth AUC normalised to DMSO control": "0.99 (inactive)"}, {"smiles": "CNCCCC1c2ccccc2C=Cc2ccccc21", "note": "[Protriptyline hydrochloride]", "growth AUC normalised to DMSO control": "0.977 (inactive)"}, {"smiles": "CCN(Cc1ccncc1)C(=O)C(CO)c1ccccc1", "note": "(stereo not given) [Tropicamide]", "growth AUC normalised to DMSO control": "0.816 (inactive)"}, {"smiles": "CCC(=O)OCC(=O)[C@@]1(OC(=O)CC)[C@H](C)C[C@H]2[C@H]3[C@H]([C@@H](O)C[C@@]21C)[C@@]1(C)C=CC(=O)C=C1C[C@H]3Cl", "note": "[Alclometasone dipropionate]", "growth AUC normalised to DMSO control": "1.02 (inactive)"}, {"smiles": "CO[C@H]1/C=C/O[C@@]2(C)Oc3c(C)c(O)c4c(O)c(c(/C=N/N5CCN(C)CC5)c(O)c4c3C2=O)NC(=O)/C(C)=C\\C=C\\[C@H](C)[C@H](O)[C@@H](C)[C@@H](O)[C@@H](C)[C@H](OC(C)=O)[C@@H]1C", "note": "[Rifampicin]", "growth AUC normalised to DMSO control": "0.0335 (active)"}, {"smiles": "Cc1ncc([N+](=O)[O-])n1CC(C)O", "note": "(stereo not given) [Secnidazole]", "growth AUC normalised to DMSO control": "0.937 (inactive)"}, {"smiles": "COc1cc(C(=O)NCc2ccc(OCCN(C)C)cc2)cc(OC)c1OC", "note": "[Trimethobenzamide hydrochloride]", "growth AUC normalised to DMSO control": "1.05 (inactive)"}, {"smiles": "NS(=O)(=O)c1cc(C2(O)NC(=O)c3ccccc32)ccc1Cl", "note": "(stereo not given) [Chlorthalidone]", "growth AUC normalised to DMSO control": "1.01 (inactive)"}, {"smiles": "CNC[C@H](O)[C@@H](O)[C@H](O)[C@H](O)CO", "note": "[Meglumine]", "growth AUC normalised to DMSO control": "1.05 (inactive)"}, {"smiles": "CC(C)/N=c1\\cc2n(-c3ccc(Cl)cc3)c3ccccc3nc-2cc1Nc1ccc(Cl)cc1", "note": "[Clofazimine]", "growth AUC normalised to DMSO control": "1 (inactive)"}, {"smiles": "COC(=O)[C@H]1[C@H]2C[C@@H]3c4[nH]c5cc(OC)ccc5c4CCN3C[C@H]2C[C@@H](OC(=O)c2cc(OC)c(OC)c(OC)c2)[C@@H]1OC", "note": "[Reserpine]", "growth AUC normalised to DMSO control": "1.07 (inactive)"}, {"smiles": "C[C@H](CCC(=O)O)[C@H]1CC[C@H]2[C@@H]3C(=O)C[C@@H]4CC(=O)CC[C@]4(C)[C@H]3CC(=O)[C@]12C", "note": "[Dehydrocholic acid]", "growth AUC normalised to DMSO control": "0.972 (inactive)"}, {"smiles": "CC1CS(=O)(=O)CCN1/N=C/c1ccc([N+](=O)[O-])o1", "note": "(stereo not given) [Nifurtimox]", "growth AUC normalised to DMSO control": "0.596 (active)"}, {"smiles": "NC(=O)N/N=C/c1ccc([N+](=O)[O-])o1", "note": "[Nitrofural]", "growth AUC normalised to DMSO control": "0.465 (active)"}, {"smiles": "Cc1cnc(NC(=O)C2=C(O)c3ccccc3S(=O)(=O)N2C)s1", "note": "[Meloxicam]", "growth AUC normalised to DMSO control": "0.968 (inactive)"}, {"smiles": "O=C(O)Cc1cc(I)c(Oc2ccc(O)c(I)c2)c(I)c1", "note": "[Tiratricol]", "growth AUC normalised to DMSO control": "0.896 (inactive)"}, {"smiles": "COc1ccc(C(=O)NCc2ccc(OCCN(C)C)cc2)cc1OC", "note": "[Itopride]", "growth AUC normalised to DMSO control": "0.993 (inactive)"}, {"smiles": "CN[C@H](CC(C)C)C(=O)N[C@H]1C(=O)N[C@@H](CC(N)=O)C(=O)N[C@H]2C(=O)N[C@H]3C(=O)N[C@H](C(=O)N[C@H](C(=O)O)c4cc(O)cc(O)c4-c4cc3ccc4O)[C@H](O)c3ccc(c(Cl)c3)Oc3cc2cc(c3O[C@@H]2O[C@H](CO)[C@@H](O)[C@H](O)[C@H]2O[C@H]2C[C@](C)(N)[C@H](O)[C@H](C)O2)Oc2ccc(cc2Cl)[C@H]1O", "note": "[Vancomycin hydrochloride]", "growth AUC normalised to DMSO control": "1.01 (inactive)"}]}]}
